Measurements published in PubChem BioAssay (Tox21).
Values joined by “and” are separate entries in the source; they are usually repeats but may differ in a detail not shown here. Equal entries are not always repeated. Records with an inconclusive call do not appear. Entries that show only a call come without a potency. More than one record can exist for a structure, and the calls need not agree. Active and inactive are the calls of the source. Unless noted, calls come from the whole dose curve; as a rule, active = well fitted curve in the direction sought with a large enough effect in the repeat runs; inconclusive = weak or mixed curves; inactive = no such curve, though single readings can be large; an effect the other way counts as inactive or inconclusive.

Key:
[1] = qHTS assay to identify small molecule agonists of the estrogen receptor alpha (ER-alpha) signaling pathway in the presence of an antagonist - cell viability counter screen (AID 1259386);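 note: series mostly up to about 92 µM; cells exposed to compounds for 22 h at 37 °C before the viability read; nearly all actives have a fitted effect of over 30% in size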
How it was run: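 The test measures whether compounds kill ER-alpha reporter cells (VM7Luc4E2) under antagonist co-treatment (ICI-182,780, 10.0nM). Fluorescence from CellTiter-Fluor is read after a 22hr exposure.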

[2] = target: Progesterone receptor (Homo sapiens) (UniProt P06401); assay: qHTS assay to identify small molecule agonists of the progesterone receptor (PR) signaling pathway (AID 1346784; calls by dose curve; note: nearly all actives have a fitted effect of over 30% in size; note: potency is the fitted concentration of half-maximal effect)
Sequence of Progesterone receptor (Homo sapiens) (P06401 whole entry, looked up): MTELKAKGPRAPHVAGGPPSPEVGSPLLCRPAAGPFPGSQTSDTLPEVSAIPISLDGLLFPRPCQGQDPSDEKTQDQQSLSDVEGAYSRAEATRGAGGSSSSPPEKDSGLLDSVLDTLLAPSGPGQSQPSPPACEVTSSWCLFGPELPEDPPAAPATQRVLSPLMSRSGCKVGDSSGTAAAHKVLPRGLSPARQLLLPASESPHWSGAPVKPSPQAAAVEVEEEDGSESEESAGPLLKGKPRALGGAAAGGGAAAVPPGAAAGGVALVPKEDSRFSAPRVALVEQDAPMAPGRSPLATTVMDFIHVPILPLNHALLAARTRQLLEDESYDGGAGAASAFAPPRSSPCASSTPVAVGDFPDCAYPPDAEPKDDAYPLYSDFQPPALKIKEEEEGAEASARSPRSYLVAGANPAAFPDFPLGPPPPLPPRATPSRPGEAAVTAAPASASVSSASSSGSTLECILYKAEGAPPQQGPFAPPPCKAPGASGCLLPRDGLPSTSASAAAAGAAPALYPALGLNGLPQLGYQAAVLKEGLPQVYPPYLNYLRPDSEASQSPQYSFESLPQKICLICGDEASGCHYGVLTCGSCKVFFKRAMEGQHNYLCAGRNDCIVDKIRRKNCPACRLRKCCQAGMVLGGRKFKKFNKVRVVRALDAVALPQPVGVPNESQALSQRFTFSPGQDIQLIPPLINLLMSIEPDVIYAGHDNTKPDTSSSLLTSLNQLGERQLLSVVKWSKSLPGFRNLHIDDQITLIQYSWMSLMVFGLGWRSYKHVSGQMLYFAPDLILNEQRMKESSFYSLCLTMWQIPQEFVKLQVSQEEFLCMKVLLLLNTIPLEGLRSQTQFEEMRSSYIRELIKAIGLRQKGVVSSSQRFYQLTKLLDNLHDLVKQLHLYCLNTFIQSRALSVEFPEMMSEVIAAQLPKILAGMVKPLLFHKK
How it was run: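 Reporter assay, GripTite PR-UAS-bla HEK 293T cells: 16 hr exposure to DMSO-dissolved compounds at 37C, 5% CO2, in steroid-depleted (2% charcoal-stripped FBS) medium; beta-lactamase measured by FRET fluorescence.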

[3] = target: Progesterone receptor (Homo sapiens) (UniProt P06401); assay: qHTS assay to identify small molecule antagonists of the progesterone receptor (PR) signaling pathway (AID 1346795; active = well fitted inhibition curve with a large enough effect in the signal ratio in the repeat runs, not every such curve was filed as active; the % refers to the signal ratio; note: potency is the fitted concentration of half-maximal effect)
How it was run: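 Stimulus R5020 at 1 nM final; cells HEK293T PR-UAS-bla; medium with 2% charcoal-stripped FBS; compound exposure 16 hr at 37C, 5% CO2; detection by FRET beta-lactamase substrate, 2 hr, room temperature.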

[4] = qHTS assay to identify small molecule antagonists of the progesterone receptor (PR) signaling pathway - cell viability counter screen (AID 1346798); note: series mostly up to about 92 µM; nearly all actives have a fitted effect of over 50% in size
How it was run: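 In the same plates used for the beta-lactamase readout, cell viability of compound- and R5020-treated PR-UAS-bla HEK293T cells (16 hr, 37C) was assessed by CellTiter-Glo luminescence.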

[5] = qHTS assay to identify small molecule agonists of the progesterone receptor (PR) signaling pathway - cell viability counter screen (AID 1346799; calls by dose curve; note: nearly all actives have a fitted effect of over 45% in size)
How it was run: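 Multiplexed viability read: CellTiter-Glo luminescence, 30 min RT, following LiveBLAzer FRET measurement on PR-UAS-bla HEK293T cells exposed to compounds 16 hr.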

[6] = qHTS assay to identify small molecule antagonists of the TGF-beta/Smad signaling pathway - cell viability counter screen (AID 1346824); note: nearly all actives have a fitted effect of over 50% in size
How it was run: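 Cytotoxicity counter-screen run in the same wells as the beta-lactamase Smad reporter read: CellTiter-Glo luminescence after 30 min at room temperature. HEK 293T SBE-bla cells had 5 hr compound exposure at 37 C with TGF-beta1 (0.25 ng/mL stock).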

[7] = qHTS assay to identify small molecule agonists of the TGF-beta/Smad signaling pathway - cell viability counter screen (AID 1346829); note: top concentration of the series differs between compounds; nearly all actives have a fitted effect of over 45% in size
How it was run: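 Same-well cytotoxicity: CellTiter-Glo added after the 2 hr room-temperature beta-lactamase substrate step, luminescence measured 30 min later; cells had 5 hr of compound at 37 C.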

[8] = qHTS assay to identify small molecule agonists of the TGF-beta/Smad signaling pathway (AID 1346859; active = well fitted activation curve with a large enough effect in the signal ratio in the repeat runs, not every such curve was filed as active; the % refers to the signal ratio; note: series mostly up to about 77 µM)
How it was run: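 Screening used HEK 293T SBE-bla cells at 4,000/well. Test agents: 5 hr, 37 C. Detection: FRET substrate, 2 hr RT, then excitation 405 nm with emissions at 460 and 530 nm.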

[9] = target: Thyrotropin-releasing hormone receptor (Homo sapiens) (UniProt P34981); assay: qHTS assay to identify small molecule antagonists of the thyrotropin-releasing hormone receptor (TRHR) signaling pathway (AID 1346877; active = well fitted inhibition curve with a large enough effect in the repeat runs, not every such curve was filed as active; note: series mostly up to about 51 µM)
Sequence of Thyrotropin-releasing hormone receptor (Homo sapiens) (P34981 whole entry, looked up): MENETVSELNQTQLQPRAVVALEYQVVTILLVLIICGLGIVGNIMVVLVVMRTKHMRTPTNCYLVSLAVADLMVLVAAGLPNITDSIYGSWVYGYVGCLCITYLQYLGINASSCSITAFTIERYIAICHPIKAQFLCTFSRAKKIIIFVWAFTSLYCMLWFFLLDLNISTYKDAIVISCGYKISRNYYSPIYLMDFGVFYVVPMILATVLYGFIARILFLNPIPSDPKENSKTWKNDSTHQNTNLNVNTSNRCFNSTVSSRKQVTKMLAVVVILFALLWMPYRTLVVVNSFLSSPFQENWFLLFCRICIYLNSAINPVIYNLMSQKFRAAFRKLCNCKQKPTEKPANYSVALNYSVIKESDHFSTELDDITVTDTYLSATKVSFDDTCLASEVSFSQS
How it was run: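 Overnight-plated (18 h, 37 °C) HEK293 cells expressing TRHR were dye-loaded 2 h, treated with compound, then stimulated with TRH at 1 nM final. Fluorescence intensity was captured every second for 3 min.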

[10] = target: Thyrotropin-releasing hormone receptor (Homo sapiens) (UniProt P34981); assay: qHTS assay to identify small molecule agonists of the thyrotropin-releasing hormone receptor (TRHR) signaling pathway (AID 1346891; calls by dose curve; note: series mostly up to about 58 µM)
How it was run: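 Readout was intracellular calcium fluorescence in TRHR-Hek293 cells. Cells were incubated 18 h, dye-loaded 2 h at 37 °C, and treated with compound in agonist mode.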

[11] = Human pregnane X receptor (PXR) small molecule agonists, qHTS cell viability counter screen (AID 1346977); note: nearly all actives have a fitted effect of over 50% in size
How it was run: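 In each well, the PXR reporter HepG2 line was checked for viability: CellTiter-Fluor reagent added 23hr post-dosing, fluorescence read after 1hr incubation at 37C.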

[12] = Caspase-3/7 induction in HepG2 cells by small molecules, qHTS assay (AID 1346978); note: nearly all actives have a fitted effect of over 15% in size
How it was run: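 Caspase-3/7 induction was measured by Caspase-Glo 3/7 luminescence (30 min, room temperature) after a 17 hr compound exposure of wild-type HepG2 cells seeded at 2,000 per well and pre-incubated 5 hr.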

[13] = Caspase-3/7 induction in CHO-K1 cells by small molecules, qHTS cell viability counter screen (AID 1346979); note: nearly all actives have a fitted effect of over 35% in size; note: potency is the fitted concentration of half-maximal effect
How it was run: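 Following a 5hr settling period, CHO-K1 cells at 1,500 per well received DMSO-dissolved compounds. Cell viability was quantified 16hr later by CellTiter-Fluor fluorescence, measured after 1hr with reagent at 37C.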

[14] = Caspase-3/7 induction in CHO-K1 cells by small molecules, qHTS assay (AID 1346980); note: nearly all actives have a fitted effect of over 15% in size
How it was run: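 Luminescent Caspase-Glo 3/7 read (30min, room temperature) quantified apoptosis induction. Cells were wild-type CHO-K1, treated with compound for 17hr at 37 C and 5% CO2.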

[15] = target: Nuclear receptor subfamily 1 group I member 2 (Homo sapiens) (UniProt O75469); assay: Human pregnane X receptor (PXR) small molecule agonists, qHTS assay (AID 1346982); note: nearly all actives have a fitted effect of over 35% in size; note: potency is the fitted concentration of half-maximal effect
Sequence of Nuclear receptor subfamily 1 group I member 2 (Homo sapiens) (O75469 whole entry, looked up): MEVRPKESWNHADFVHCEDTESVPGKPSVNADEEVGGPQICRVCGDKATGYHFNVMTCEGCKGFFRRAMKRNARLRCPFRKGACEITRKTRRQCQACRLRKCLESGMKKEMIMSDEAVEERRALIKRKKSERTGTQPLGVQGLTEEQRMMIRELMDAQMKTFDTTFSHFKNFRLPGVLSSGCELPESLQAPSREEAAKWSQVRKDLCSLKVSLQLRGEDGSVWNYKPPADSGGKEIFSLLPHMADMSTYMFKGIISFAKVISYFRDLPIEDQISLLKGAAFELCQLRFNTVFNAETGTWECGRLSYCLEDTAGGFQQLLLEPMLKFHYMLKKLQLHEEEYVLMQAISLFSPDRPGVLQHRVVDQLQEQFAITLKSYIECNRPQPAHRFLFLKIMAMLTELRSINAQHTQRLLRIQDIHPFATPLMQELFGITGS
How it was run: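 Stable HepG2 line reporting PXR-mediated CYP3A4 expression via luciferase. Treatment: 24 hr with compounds in DMSO at 37 C. Detection: ONE-Glo luminescence.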

[16] = target: Acetylcholinesterase (Homo sapiens) (UniProt P22303); assay: Acetylcholinesterase (AChE) small molecule antagonists: colormetric cell-based qHTS assay (AID 1347395; calls by dose curve; note: nearly all actives have a fitted effect of over 30% in size; note: potency is the fitted concentration of half-maximal effect)
Sequence of Acetylcholinesterase (Homo sapiens) (P22303 whole entry, looked up): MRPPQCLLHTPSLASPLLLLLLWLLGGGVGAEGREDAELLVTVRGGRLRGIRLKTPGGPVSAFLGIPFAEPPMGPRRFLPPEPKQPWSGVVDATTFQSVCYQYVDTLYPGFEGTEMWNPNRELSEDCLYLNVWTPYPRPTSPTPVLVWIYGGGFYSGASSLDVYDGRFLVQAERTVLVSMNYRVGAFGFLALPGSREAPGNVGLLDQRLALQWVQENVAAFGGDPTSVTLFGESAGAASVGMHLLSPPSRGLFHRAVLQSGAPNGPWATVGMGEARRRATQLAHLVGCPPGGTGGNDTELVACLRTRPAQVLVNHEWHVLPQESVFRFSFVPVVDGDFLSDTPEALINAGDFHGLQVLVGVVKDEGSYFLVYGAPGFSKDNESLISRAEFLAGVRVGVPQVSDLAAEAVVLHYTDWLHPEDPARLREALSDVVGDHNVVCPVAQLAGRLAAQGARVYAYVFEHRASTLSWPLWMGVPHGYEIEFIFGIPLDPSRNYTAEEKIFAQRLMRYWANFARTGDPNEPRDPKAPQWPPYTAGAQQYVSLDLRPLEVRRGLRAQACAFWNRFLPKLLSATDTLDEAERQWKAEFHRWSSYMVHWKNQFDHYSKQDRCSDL
How it was run: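 After overnight attachment at 37 C, SH-SY5Y cells get 30 min compound exposure; detection cocktail (acetylthiocholine, DTNB) then incubates 90 min at 37 C, and absorbance reflects AChE-generated thiocholine.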

[17] = Caspase-3/7 induction in HepG2 cells by small molecules, qHTS cell viability counter screen (AID 1346981); note: series mostly up to about 92 µM; nearly all actives have a fitted effect of over 30% in size
How it was run: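 Treatment of HepG2 cells with DMSO-delivered compounds ran 16 hr at 37 C following a 5-hr pre-incubation of 2,000 cells/well. CellTiter-Fluor fluorescence, read after 1 hr, served as the viability measure in a qHTS format.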

[18] = target: Nuclear receptor subfamily 1 group I member 2 (Homo sapiens) (UniProt O75469); assay: CYP3A4 induction through human pregnane X receptor (PXR) by small molecules, qHTS assay (AID 1346984); note: nearly all actives have a fitted effect of over 40% in size
How it was run: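 After 24 h at 37C with compound, DPX-2 cells (HepG2, co-transfected PXR response element and CYP3A4 promoter-luciferase) got 3uM final P450-Glo Luciferin-IPA for 3 h; One-Glo luminescence followed.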

[19] = target: Nuclear receptor subfamily 1 group I member 2 (Homo sapiens) (UniProt O75469); assay: Human pregnane X receptor (PXR) activation by small molecules, qHTS assay (AID 1346985); note: nearly all actives have a fitted effect of over 40% in size
How it was run: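 DPX-2 cells (HepG2 co-transfected with a PXR response element and a CYP3A4-promoter luciferase construct) were seeded at 2,000 per well, rested 5 hr at 37C, then exposed to DMSO-dissolved compounds for 24 hr. Activation was read as luciferase luminescence.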

[20] = target: Nuclear receptor subfamily 1 group I member 2 (Rattus norvegicus) (UniProt Q9R1A7); assay: Rat pregnane X receptor (rPXR) activation by small molecules, qHTS assay (AID 1346983); conditions: rPXR luciferase reporter cells, One-Glo luminescence, 24 h; stronger effect = higher value; note: nearly all actives have a fitted effect of over 20% in size
Sequence of Nuclear receptor subfamily 1 group I member 2 (Rattus norvegicus) (Q9R1A7 whole entry, looked up): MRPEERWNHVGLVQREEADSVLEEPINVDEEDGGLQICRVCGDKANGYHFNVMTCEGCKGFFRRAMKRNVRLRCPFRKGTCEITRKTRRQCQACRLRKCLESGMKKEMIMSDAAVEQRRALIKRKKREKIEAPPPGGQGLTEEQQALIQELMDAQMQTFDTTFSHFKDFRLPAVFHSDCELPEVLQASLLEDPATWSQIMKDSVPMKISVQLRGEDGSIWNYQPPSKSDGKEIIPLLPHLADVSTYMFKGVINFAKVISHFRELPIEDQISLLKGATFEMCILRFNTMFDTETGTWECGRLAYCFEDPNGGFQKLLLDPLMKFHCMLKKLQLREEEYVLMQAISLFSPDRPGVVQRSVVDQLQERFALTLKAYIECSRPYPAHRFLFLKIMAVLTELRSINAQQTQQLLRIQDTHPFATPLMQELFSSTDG
How it was run: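 Luminescent readout (One-Glo luciferase, 30 min room temperature) followed 24 hr compound treatment at 37 C of rPXR cells plated 2,000 per well and preincubated 5hr; qHTS format with compounds delivered in DMSO.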

Row | SMILES | Potency [1] | Potency [2] | Potency [3] | Potency [4] | Potency [5] | Potency [6] | Potency [7] | outcome [8] | Potency [9] | Potency [10] | Potency [11] | Potency [12] | Potency [13] | Potency [14] | Potency [15] | Potency [16] | Potency [17] | outcome [18] | outcome [19] | max activation [20]
1 | CC(C)C(=O)OCC(C)(C)C(OC(=O)C(C)C)C(C)C (stereo not drawn) | inactive | inactive | inactive | inactive | inactive | inactive | inactive | inactive | inactive | inactive | inactive | inactive | inactive | inactive | inactive | inactive |  |  |  | 
2 | CCOP(=S)(OCC)O/N=C(\C#N)c1ccccc1 | inactive | inactive | 13.3 µM (active) | inactive | inactive | inactive | inactive | inactive | inactive | inactive | inactive | inactive | inactive | inactive | 30.6 µM (active) | 63.3 µM (active) and 17.4 µM (active) | inactive |  |  | 
3 | Clc1nc(Cl)nc(Cl)n1 | inactive | inactive | inactive | inactive | inactive | inactive | inactive | inactive | inactive | inactive | inactive | inactive | inactive | inactive | inactive | inactive | inactive |  |  | 
4 | OCC(O)CO | inactive | inactive | inactive | inactive | inactive | inactive | inactive | inactive | inactive | inactive | inactive | inactive | inactive | inactive | inactive | inactive |  | inactive | inactive | 
5 | CNC(=O)Oc1cccc2c1OC(C)(C)O2 | inactive | inactive | inactive | inactive | inactive | inactive | inactive | inactive | inactive | inactive | inactive | inactive | inactive | inactive | inactive | 1.04 µM (active) and 399 nM (active) | inactive |  |  | 
6 | CC(C)(C)c1ccccc1O | inactive | inactive | inactive | inactive | inactive | inactive | inactive | inactive | inactive | inactive | inactive | inactive | inactive | inactive | inactive | inactive | inactive |  |  | 
7 | Nc1ccc(-c2ccccc2)cc1 | inactive | inactive | 1.99 µM (active) | inactive | inactive | inactive | inactive | inactive | inactive | inactive | inactive | inactive | 56 µM (active) and inactive |  | 28.1 µM (active) and 30.6 µM (active) | inactive | inactive |  |  | 
8 | Cc1ccccc1[N+](=O)[O-] | inactive | inactive | inactive | inactive | inactive | inactive | inactive | inactive |  | inactive | inactive | inactive | inactive | inactive | inactive | inactive | inactive |  |  | 
9 | C=CCc1ccc(OC)cc1 | inactive | inactive | inactive | inactive | inactive | inactive | inactive | inactive | inactive | inactive | inactive | inactive | inactive | inactive | inactive | inactive |  |  |  | 
10 | CCCCN(CCCC)N=O | inactive | inactive | inactive | inactive | inactive | inactive | inactive | inactive |  | inactive | inactive | inactive | inactive | inactive | inactive | inactive |  |  |  | 
11 | Oc1cc(Cl)ccc1Cl | inactive | inactive | inactive | inactive | inactive | inactive | inactive | inactive | inactive | inactive | inactive | inactive | inactive | inactive | inactive | inactive |  |  |  | 
12 | C#C[C@]1(O)CC[C@H]2[C@@H]3CCC4=CC(=O)CC[C@]4(C)[C@H]3CC[C@@]21C | inactive | 24.3 nM (active) | inactive | inactive | inactive | inactive | inactive | inactive | inactive | inactive | inactive | inactive | inactive |  |  | inactive | inactive |  |  | 11.6% (inactive)
13 | O=S(=O)(Oc1ccc(Cl)cc1)c1ccc(Cl)cc1 | inactive | inactive | 17.5 µM (active) and 17.2 µM (active) | inactive | inactive | inactive | inactive | inactive | inactive | inactive | inactive | inactive | inactive |  | 55.2 µM (active) and 30.6 µM (active) | inactive |  |  |  | 
14 | CC(C)NC(C)C | inactive | inactive | inactive | inactive | inactive | inactive | inactive | inactive |  | inactive | inactive | inactive | inactive |  | inactive | inactive | inactive | inactive | inactive | -0.504% (inactive)
15 | NCc1cccnc1 | inactive | inactive | inactive | inactive | inactive | inactive | inactive | inactive | inactive | inactive | inactive | inactive | inactive |  | inactive | inactive |  | inactive | inactive | -2.22% (inactive)
